Common to all, as to settings: mRNA level, 48 h; actives raise or lower the signal
Read-out in test [1]: Insulin-like growth factor-binding protein 1 (IGFBP1), IGFBP1 (gene 3484)
Description: LTEA_HepaRG_IGFBP1: Life Technologies and Expression Analysis (LTEA) Assay for Insulin-like growth factor-binding protein 1 (IGFBP1) using HepaRG (AID 2283508). The method in brief: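 Read-out is qRT-PCR transcript level normalized to three housekeeping genes, fitted in both directions against 0.5% DMSO. Differentiated HepaRG cells received eight half-log concentrations (top 100 uM) in duplicate for 48 h in serum-free induction medium.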

Read-out in test [2]: Interleukin 6 (IL6), IL6 (gene 3569)
Description: LTEA_HepaRG_IL6: Life Technologies and Expression Analysis (LTEA) Assay for Interleukin 6 (IL6) using HepaRG (AID 2283509). The method in brief:
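Differentiated human HepaRG cells, plated 48 h then switched to serum-free induction medium, were exposed in duplicate for 48 h to eight half-log concentrations up to 100 uM in 0.5% DMSO. IL6 mRNA measured by qRT-PCR, normalized to ACTB/GAPDH/POLR2A.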

Read-out in test [3]: Interleukin 6 Receptor (IL6R), IL6R (gene 3570)
Description: LTEA_HepaRG_IL6R: Life Technologies and Expression Analysis (LTEA) Assay for Interleukin 6 Receptor (IL6R) using HepaRG (AID 2283510). The method, boiled down: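 Concentration-response in human liver HepaRG cells: eight concentrations from 100 uM downward by half-logs, 48 h exposure, 0.5% DMSO vehicle. IL6R mRNA change measured by qRT-PCR and fitted in both directions relative to vehicle.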

Read-out in test [4]: Keratin 19 (KRT19), KRT19 (gene 3880)
Kind of test: LTEA_HepaRG_KRT19: Life Technologies and Expression Analysis (LTEA) Assay for Keratin 19 (KRT19) using HepaRG (AID 2283512). The method, boiled down:
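KRT19 transcript measured by TaqMan qRT-PCR, referenced to three housekeeping genes, after HepaRG cells received test chemicals for 48 h. Eight half-log concentrations, top 100 uM, 0.5% DMSO vehicle; increases and decreases both fitted.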

Read-out in test [5]: JUN Transcription Factor, JUN (gene 3725)
Description: LTEA_HepaRG_JUN: Life Technologies and Expression Analysis (LTEA) Assay for JUN Transcription Factor using HepaRG (AID 2283513). The method in brief:
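Human HepaRG liver cells receive test chemicals in 0.5% DMSO for 48 h across an eight-point range topping at 100 uM. Expression changes in JUN are scored in both directions against the DMSO vehicle.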

Read-out in test [6]: Lipase C (LIPC), LIPC (gene 3990)
Kind of test: LTEA_HepaRG_LIPC: Life Technologies and Expression Analysis (LTEA) Assay for Lipase C (LIPC) using HepaRG (AID 2283514). The method in brief:
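Differentiated human HepaRG cells in serum-free induction medium were exposed in duplicate for 48 h to eight concentrations (top 100 uM, half-log steps, 0.5% DMSO). LIPC mRNA was quantified by TaqMan qRT-PCR, normalized to ACTB, GAPDH and POLR2A, with bidirectional fitting versus DMSO.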

Read-out in test [7]: Lipoprotein lipase (LPL), LPL (gene 4023)
Description: LTEA_HepaRG_LPL: Life Technologies and Expression Analysis (LTEA) Assay for Lipoprotein lipase (LPL) using HepaRG (AID 2283515). The method, boiled down: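 Differentiated human HepaRG cells in serum-free induction medium were exposed in duplicate for 48 h to eight half-log concentrations (top 100 uM) in 0.5% DMSO. LPL mRNA was quantified by TaqMan qRT-PCR, normalized to ACTB, GAPDH and POLR2A.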

Read-out in test [8]: MicroRNA 122 (MIR122), gene 406906
Kind of test: LTEA_HepaRG_MIR122: Life Technologies and Expression Analysis (LTEA) Assay for MicroRNA 122 (MIR122) using HepaRG (AID 2283516). Also: the transcript read is the microRNA miR-122. The method, boiled down: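 HepaRG, 48 h exposure, 8-pt half-log from 100 uM, 0.5% DMSO; TaqMan qRT-PCR; bidirectional fit vs DMSO.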

Read-out in test [9]: matrix metalloproteinase-10 (MMP10), MMP10 (gene 4319)
Description: LTEA_HepaRG_MMP10: Life Technologies and Expression Analysis (LTEA) Assay for matrix metalloproteinase-10 (MMP10) using HepaRG (AID 2283517). The method in brief:
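HepaRG, collagen I, ~100,000 cells/well; serum-free induction medium; 48 h exposure, duplicate, 8-pt half-log to 100 uM, 0.5% DMSO. Readout: TaqMan qRT-PCR, normalized to ACTB/GAPDH/POLR2A; bidirectional fit vs DMSO.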

Read-out in test [10]: MYC, MYC (gene 4609)
Description: LTEA_HepaRG_MYC: Life Technologies and Expression Analysis (LTEA) Assay for MYC using HepaRG (AID 2283518). The method in brief:
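MYC transcript changes, up or down relative to 0.5% DMSO, from TaqMan qRT-PCR normalized to three housekeeping genes. Human HepaRG cultures received chemicals for 48 h at eight half-log concentrations up to 100 uM, in duplicate.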

Read-out in test [11]: matrix metalloproteinase-3 (MMP3), MMP3 (gene 4314)
Description: LTEA_HepaRG_MMP3: Life Technologies and Expression Analysis (LTEA) Assay for matrix metalloproteinase-3 (MMP3) using HepaRG (AID 2283519). The method, boiled down: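 Differentiated human HepaRG cells, plated 48 h on collagen I, were exposed in duplicate for 48 h in serum-free induction medium to eight half-log concentrations up to 100 uM in 0.5% DMSO. MMP3 mRNA was quantified by TaqMan qRT-PCR, normalised to ACTB, GAPDH and POLR2A.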

Read-out in test [12]: Paternally Expressed 10 (PEG10), PEG10 (gene 23089)
Description: LTEA_HepaRG_PEG10: Life Technologies and Expression Analysis (LTEA) Assay for Paternally Expressed 10 (PEG10) using HepaRG (AID 2283520).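 As to AC50: PEG10 transcript by qRT-PCR normalised to ACTB GAPDH and POLR2A.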 The method, boiled down: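 Chemicals tested on HepaRG cells for 48 h, highest concentration 100 uM. PEG10 expression assessed by qRT-PCR relative to DMSO control.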

Read-out in test [13]: Nuclear factor NF-kappa-B p105 subunit (Homo sapiens) (UniProt P19838)
Description: LTEA_HepaRG_NFKB1: Life Technologies and Expression Analysis (LTEA) Assay for Nuclear Factor Kappa B Subunit 1 (NFKB1) using HepaRG (AID 2283521).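 Also: TaqMan qRT-PCR transcript normalised to ACTB GAPDH and POLR2A housekeeping genes.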 The method, boiled down:
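HepaRG, 48 h exposure; 8-pt half-log series from 100 uM in 0.5% DMSO; duplicates. Readout: NFKB1 mRNA by qRT-PCR (Fluidigm arrays), housekeeping-normalized. Gain/loss fit vs DMSO baseline.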

Read-out in test [14]: Protein phosphatase 2A (PPP2R4), PTPA (gene 5524)
Kind of test: LTEA_HepaRG_PPP2R4: Life Technologies and Expression Analysis (LTEA) Assay for Protein phosphatase 2A (PPP2R4) using HepaRG (AID 2283522). The method in brief: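 Gene-expression endpoint in HepaRG hepatic cells: 48 h treatment across eight half-log concentrations up to 100 uM in 0.5% DMSO. PPP2R4 mRNA by qRT-PCR, normalized to three endogenous control genes.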

Read-out in test [15]: Phosphatase and tensin (PTEN), PTEN (gene 5728)
Description: LTEA_HepaRG_PTEN: Life Technologies and Expression Analysis (LTEA) Assay for Phosphatase and tensin (PTEN) using HepaRG (AID 2283523). The method in brief:
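Differentiated human HepaRG cells, plated 48 h then switched to serum-free induction medium, were exposed in duplicate for 48 h to eight half-log concentrations up to 100 uM in 0.5% DMSO. PTEN mRNA measured by TaqMan qRT-PCR, normalized to ACTB/GAPDH/POLR2A, bidirectional fit versus DMSO.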

Read-out in test [16]: solute carrier (SLC22A1), SLC22A1 (gene 6580)
Description: LTEA_HepaRG_SLC22A1: Life Technologies and Expression Analysis (LTEA) Assay for solute carrier (SLC22A1) using HepaRG (AID 2283524). The method in brief:
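Human HepaRG cells were plated 48 h, switched to serum-free induction medium, then exposed in duplicate for 48 h to 8-point half-log series from 100 uM in 0.5% DMSO. SLC22A1 mRNA measured by qRT-PCR, normalized to ACTB/GAPDH/POLR2A, fitted bidirectionally versus DMSO.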

Read-out in test [17]: Pyruvate Dehydrogenase Kinase 4 (PDK4), PDK4 (gene 5166)
Description: LTEA_HepaRG_PDK4: Life Technologies and Expression Analysis (LTEA) Assay for Pyruvate Dehydrogenase Kinase 4 (PDK4) using HepaRG (AID 2283525). The method in brief:
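Differentiated human HepaRG cells, pre-cultured 48 h, were exposed in duplicate for 48 h in serum-free induction medium to eight half-log concentrations up to 100 uM in 0.5% DMSO. PDK4 mRNA was quantified by qRT-PCR, normalized to ACTB, GAPDH and POLR2A, bidirectional fitting versus DMSO.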

Read-out in test [18]: NAD(P)H dehydrogenase [quinone] 1 (NQO1), NQO1 (gene 1728)
Description: LTEA_HepaRG_NQO1: Life Technologies and Expression Analysis (LTEA) Assay for NAD(P)H dehydrogenase [quinone] 1 (NQO1) using HepaRG (AID 2283526). The method, boiled down:
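Human HepaRG hepatic cells received chemicals for 48 h in serum-free induction medium with 0.5% DMSO, up to 100 uM. Expression was assessed by TaqMan qRT-PCR against housekeeping controls and fitted bidirectionally against DMSO.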

Read-out in test [19]: Nuclear factor erythroid 2-related factor 2 (Homo sapiens) (UniProt Q16236)
Description: LTEA_HepaRG_NFE2L2: Life Technologies and Expression Analysis (LTEA) Assay for Nuclear factor erythroid 2-related factor 2 (NFE2L2) Transcription Factor using HepaRG (AID 2283527).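 As to outcome: TaqMan qRT-PCR transcript level normalised to ACTB GAPDH and POLR2A housekeeping genes.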 The method, boiled down:
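Differentiated human HepaRG cells in serum-free induction medium were exposed for 48 h to eight concentrations (top 100 uM, half-log dilutions, 0.5% DMSO), in duplicate. NFE2L2 mRNA was quantified by TaqMan qRT-PCR, normalized to ACTB, GAPDH and POLR2A, with bidirectional fitting versus DMSO.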

Read-out in test [20]: Potassium channel subfamily K member 1 (KCNK1), KCNK1 (gene 3775)
Description: LTEA_HepaRG_KCNK1: Life Technologies and Expression Analysis (LTEA) Assay for Potassium channel subfamily K member 1 (KCNK1) using HepaRG (AID 2283511). The method, boiled down: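 Differentiated human HepaRG cells in serum-free induction medium were exposed in duplicate for 48 h to 8 half-log concentrations up to 100 uM in 0.5% DMSO. KCNK1 mRNA was measured by TaqMan qRT-PCR, normalized to ACTB, GAPDH and POLR2A, and fitted bidirectionally versus DMSO.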

For five molecules, AC50 and outcome results are on record in PubChem BioAssay (EPA / NIEHS).

Activity calls are given as the source filed them. The calls were made as follows: active = hit-call score of the fitted dose curve at least 0.9, where 1 is the maximum; inactive = score below 0.9.

Chain of Nuclear factor NF-kappa-B p105 subunit (Homo sapiens) (P19838 whole entry, looked up): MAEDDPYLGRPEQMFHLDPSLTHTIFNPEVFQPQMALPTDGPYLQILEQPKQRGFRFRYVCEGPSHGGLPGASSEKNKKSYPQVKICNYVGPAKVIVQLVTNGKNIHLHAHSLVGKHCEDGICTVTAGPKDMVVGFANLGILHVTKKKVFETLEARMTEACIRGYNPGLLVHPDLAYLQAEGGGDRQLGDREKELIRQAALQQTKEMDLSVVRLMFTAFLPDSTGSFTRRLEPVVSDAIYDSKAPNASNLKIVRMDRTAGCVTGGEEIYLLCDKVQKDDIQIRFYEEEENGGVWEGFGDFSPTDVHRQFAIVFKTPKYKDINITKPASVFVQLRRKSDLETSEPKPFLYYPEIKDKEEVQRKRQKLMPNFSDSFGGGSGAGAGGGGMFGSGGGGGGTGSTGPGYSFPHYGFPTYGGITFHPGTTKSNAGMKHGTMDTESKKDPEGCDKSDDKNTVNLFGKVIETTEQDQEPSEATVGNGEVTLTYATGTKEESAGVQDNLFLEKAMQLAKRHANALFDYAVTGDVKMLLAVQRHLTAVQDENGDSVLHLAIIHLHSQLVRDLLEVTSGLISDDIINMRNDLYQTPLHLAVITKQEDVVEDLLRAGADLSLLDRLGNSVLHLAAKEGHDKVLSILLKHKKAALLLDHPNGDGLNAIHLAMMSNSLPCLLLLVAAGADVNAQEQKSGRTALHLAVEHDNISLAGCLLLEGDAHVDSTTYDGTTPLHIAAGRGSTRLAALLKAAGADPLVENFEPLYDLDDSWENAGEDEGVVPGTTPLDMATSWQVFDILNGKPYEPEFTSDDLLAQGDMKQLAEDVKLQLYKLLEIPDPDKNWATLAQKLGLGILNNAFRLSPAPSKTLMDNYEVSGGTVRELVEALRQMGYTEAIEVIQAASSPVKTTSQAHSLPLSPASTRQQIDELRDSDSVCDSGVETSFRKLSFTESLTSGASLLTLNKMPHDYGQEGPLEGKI
Chain of Nuclear factor erythroid 2-related factor 2 (Homo sapiens) (Q16236 whole entry, looked up): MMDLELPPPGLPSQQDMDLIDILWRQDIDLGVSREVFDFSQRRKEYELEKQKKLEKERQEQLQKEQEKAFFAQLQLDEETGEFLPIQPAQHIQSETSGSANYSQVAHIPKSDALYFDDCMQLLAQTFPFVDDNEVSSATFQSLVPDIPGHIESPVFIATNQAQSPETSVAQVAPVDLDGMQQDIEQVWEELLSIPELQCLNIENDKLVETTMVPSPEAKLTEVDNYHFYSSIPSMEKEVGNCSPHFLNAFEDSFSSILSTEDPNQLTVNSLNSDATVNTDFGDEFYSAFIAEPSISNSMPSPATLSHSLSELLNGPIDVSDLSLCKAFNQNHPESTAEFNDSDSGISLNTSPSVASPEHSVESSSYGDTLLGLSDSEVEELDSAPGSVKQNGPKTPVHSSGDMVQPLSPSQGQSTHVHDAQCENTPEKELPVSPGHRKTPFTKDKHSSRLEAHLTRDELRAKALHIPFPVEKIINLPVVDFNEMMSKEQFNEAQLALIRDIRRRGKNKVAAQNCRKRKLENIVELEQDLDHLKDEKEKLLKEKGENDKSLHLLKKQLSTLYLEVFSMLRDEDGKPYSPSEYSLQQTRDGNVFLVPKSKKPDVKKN

Usually AC50 stands for the concentration at which the activity in the assay is half-maximal. For the molecule `CCCCCCCCCC[N+](C)(C)CCCCCCCCCC`, the AC50 in test [1] was 81.6 µM (active); in test [2], 78.3 µM (active); in [5], 90.5 µM (active); in [7], 88.7 µM (active); in [11], 94 µM (active); in [12], 50 µM (active). For the same molecule, the AC50 in [15] was 83.2 µM (active); in test [16] it was 61.5 µM (active); in [17] it was 82.5 µM (active); in test [19], 75 µM (active). Also, the molecule was called inactive in [3], in [4], in test [6], in [8], in test [9] and in test [10]. Also, the molecule was classed as inactive in test [13], in test [14] and in test [18].

Consider `ClC(Cl)=C(c1ccc(Cl)cc1)c1ccc(Cl)cc1`, for which the result in test [1], in [2], in [3], in test [20], in [4] and in test [5] was inactive. In addition, the call in test [6], in [7], in [8], in test [9], in test [10] and in test [11] was inactive. Further, the call in test [12], in test [13], in test [14], in [15], in test [16] and in test [18] was inactive.

`CC(C)(O)C(=O)Nc1ccc([N+](=O)[O-])c(C(F)(F)F)c1`: the AC50 was 0.0432 µM (active) in test [1]; 0.052 µM (active) in [20]; 0.0328 µM (active) in test [5]; 0.0399 µM (active) in test [6]; 0.0308 µM (active) in [10]; 0.0298 µM (active) in test [11]. The AC50 in test [12] was 25 µM (active); in test [14], 0.0226 µM (active); in test [18] it was 0.0268 µM (active). Also, the molecule was called inactive in test [2], in test [3], in [4], in test [7], in test [8] and in [9]. In addition, the call in [15], in test [16] and in [17] was inactive.

With `Nc1ccc(-c2ccc(N)cc2)cc1`, the molecule was called inactive in test [1], in test [2], in [3], in test [20], in test [4] and in test [5]. The call in test [6], in test [7], in test [8], in test [9], in test [10] and in [11] was inactive. Further, the call in test [14], in test [15], in test [16], in [17] and in test [18] was inactive. In test [12], the AC50 was 2.2 µM (active).

As to `ClC1=C(Cl)[C@]2(Cl)[C@@H]3[C@@H](Cl)[C@H]4O[C@H]4[C@@H]3C1(Cl)C2(Cl)Cl`, the call in test [1], in test [2], in test [3], in test [20], in test [4] and in [6] was inactive. In addition, the molecule was called inactive in test [7], in test [8], in [9], in test [10], in test [11] and in test [12]. Moreover, the outcome in [13], in [14], in test [15], in [17], in test [18] and in test [19] was inactive. Moreover, the AC50 in test [16] is 50 µM (active).
